Screening results as filed in PubChem.
In the library only some 19% were active in any assay of this set; here they are far more common.
IL1B secr inh: qHTS for Inhibitors of Inflammasome Signaling: IL-1-beta AlphaLISA Primary Screen; THP-1 LPS/ATP IL-1B secretion, AlphaLISA, 16 h; hits give low values; activity change, % at 57.5 µM; actives 4.7% (n = 360,000); in the data active = activity change below about -50%; inconclusive = mostly about -30% to -49%
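Secreted IL-1B measured by AlphaLISA bead assay after 16 h compound exposure of THP-1 cells; compounds (final up to 57.5 uM) added 1 h before LPS (250 ng/mL) and ATP (1.25 mM) stimulation; lower signal means less secretion.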
ELG1 repair inh: qHTS screen for small molecules that inhibit ELG1-dependent DNA repair in human embryonic kidney (HEK293T) cells expressing luciferase-tagged ELG1. HEK293T ELG1-luciferase reporter, luminescence, 16 h; DNA damage induced by 5-fluorouridine. AID 504467, 2011. Potency, µM (series often up to 46.1 µM), for the others: top-dose activity change, negative = inhibition, hits mostly inhibitors. actives 2.3% (n = 330,000); also: potency is read from the fitted curve at half-maximal effect; nearly all actives have a fitted effect of over 55% in size
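5-Fluorouridine DNA damage + compound/DMSO, 2,000 cells/well, 16 h, 37 °C/5% CO2. ONE-Glo, 30 min RT, luminescence. Readout = decrease in reporter signal.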
TDP1 cell CPT: qHTS for Inhibitors of human tyrosyl-DNA phosphodiesterase 1 (TDP1): qHTS in cells in presence of CPT. chicken DT40 Tdp1-/-;hTDP1 cells + 20 nM CPT, ATP luminescence, 48 h. Potency, µM (top dose mostly 46.2 µM), for the others: at the highest dose activity change, negative = growth inhibition, hits mostly inhibitors. actives 12% (n = 420,000). AID 686979, 2013; also: potency is read from the fitted curve at half-maximal effect; nearly all actives have a fitted effect of over 55% in size
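Cell growth measured by CellTiter-Glo luminescence after a minimum 48 h, 37 C compound exposure with 20 nM CPT in Tdp1-knockout DT40 cells stably expressing hTDP1, seeded 400/well; qHTS titration format.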
TDP1 cell noCPT: qHTS for Inhibitors of human tyrosyl-DNA phosphodiesterase 1 (TDP1): qHTS in cells in absence of CPT; DT40 Tdp1-/- hTDP1 cells, no CPT, ATP luminescence, 48 h; Potency, µM (top dose mostly 46.2 µM), without a hit: top-dose activity change, negative = growth inhibition, actives largely listed as inhibitors; actives 15% (n = 420,000); AID 686978, 2013; also: potency is read from the fitted curve at half-maximal effect; nearly all actives have a fitted effect of over 55% in size
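Compound effects on proliferation are scored in DT40 Tdp1-/-;hTDP1 cells in the absence of CPT. ATP levels (CellTiter-Glo luminescence) are recorded after a ≥48 hr, 37 °C incubation.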
HT1080 IDH1KD tx: qHTS for induction of synthetic lethality in tumor cells producing 2HG: qHTS for the HT-1080-IDH1KD cell line; HT-1080 IDH1 knockdown viability, ATP luminescence, 48 h; Potency, µM (titrated, usually from 46.1 µM), inactives show at the highest dose activity, negative = toxicity, actives largely listed as cytotoxic; actives 2% (n = 360,000); AID 686971, 2013;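 also: potency is read from the fitted curve at half-maximal effect; 0% = DMSO wells and -100% = cell-free medium wells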
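Viability of IDH1-knockdown HT-1080 fibrosarcoma cells was assessed by CellTiter-Glo after 48 h at 37 °C with titrated compound; concentration-effect curves were classified by fit quality and response size.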
HT1080-NT tox: qHTS for induction of synthetic lethality in tumor cells producing 2HG: qHTS for the HT-1080-NT fibrosarcoma cell line; HT-1080-NT fibrosarcoma viability, CellTiter-Glo ATP luminescence, 48 h; Potency, µM (series often up to 46.1 µM), without a hit: top-dose activity, negative = less viability, actives largely listed as cytotoxic; actives 1.6% (n = 360,000);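 also: NT is the 2HG producing partner of a matched IDH1 knockdown line; potency is read from the fitted curve at half-maximal effect; 0% = DMSO-treated cells and -100% = media-only wells without cells; nearly all actives have a fitted effect of over 55% in size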
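Toxicity toward the 2HG-producing NT line was scored as %Activity, normalised to DMSO and no-cell wells, from CellTiter-Glo luminescence after 48 hours' treatment.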
The depositor's hits bear a star; ? = inconclusive; · = no result shown; [ ] = another dose, or the depositor's remark. Unless noted, calls follow the shape of the dose curve; as a rule, active = well fitted curve in the direction sought with a large enough effect; inconclusive = small, poorly fitted or top-dose-only effect, or another doubt; inactive = no such curve, though single readings can be large; an effect the other way counts as inactive or inconclusive. Unless noted, % is scaled to controls: 0 for no effect and ±100 for the full control effect.

SMILES	IL1B secr inh	ELG1 repair inh	TDP1 cell CPT	TDP1 cell noCPT	HT1080 IDH1KD tx	HT1080-NT tox
O=C(NNc1ccccc1)C(=O)NNS(=O)(=O)c1ccc([N+](=O)[O-])cc1	11	-18%	2%	5%	5.8µM*	2.1µM*
O=C(Nc1cccc(F)c1)c1ccc2c(c1)OCCO2	?	?	-9%	?	-10%	-2%
Cc1cccc(C)c1NC(=O)CNC(=O)c1cccnc1	27	-6%	-3%	15%	8%	6%
COc1ccc2[nH]cc(CCNS(=O)(=O)c3ccc(C)cc3)c2c1	-18	?	?	-24%	-12%	-14%
Cc1ccc(N2CCN(C3=NC(=O)C(Cc4ccccc4)S3)CC2)cc1 (centres undefined)	4	-18%	29µM*	23µM*	11%	7%
CCOc1ccccc1NC(=O)CN1C(=O)CSC(C)C1=O (centres undefined)	8	13%	2%	7%	9%	7%
CCN(C(=O)CSc1nnc(COc2cccc(C)c2)o1)c1nc(C)cs1	14	19%	?	-22%	8%	0%
COc1ccc(S(=O)(=O)Nc2cc3c(C(C)=O)c(C)oc3c3ccccc23)cc1	74	11%	0.65µM*	0.65µM*	0.52µM*	1.3µM*
Cc1[nH]n(-c2cccc(Cl)c2)c(=O)c1-c1ccccc1	0	-7%	-6%	?	-24%	?
O=C(NCc1nnc(SCc2ccccc2)n1-c1ccccc1)C12CC3CC(CC(C3)C1)C2	?	-9%	15µM*	18µM*	?	?
O=[N+]([O-])c1ccccc1C=NNC(=S)NN=Cc1ccccc1[N+](=O)[O-]	-7	·	6.5µM*	3.3µM*	?	?
Oc1ccccc1-c1nc(NC2CCCC2)c2ccccc2n1	-12	?	2%	-24%	?	?
O=C(NCc1ccccc1)C1C(c2ccc3c(c2)OCO3)=Nc2ccccc2N1C(=O)c1ccccc1 (centres undefined)	-1	·	23µM*	15µM*	-24%	-18%
Cc1ccccc1NC(=O)Cc1nc(COC(=O)CNS(=O)(=O)c2cccc(Br)c2)cs1	-3	17%	-13%	-21%	9%	8%
COc1ccc(O)c(/C=N/NC(=O)c2ccc(OCc3cccc(Br)c3)cc2)c1	92	3.7µM*	4.6µM*	5.8µM*	5.2µM*	1.6µM*
COc1ccc(Cl)cc1NC(=S)Nc1ccccc1C	-10	22%	?	23µM*	-1%	15%
Cc1ccc(N2C(=O)CS(=O)(=O)C23C(=O)N(Cc2cccc(F)c2)c2ccccc23)cc1Cl (centres undefined)	·	·	23µM*	23µM*	·	·
O=C(CCN1CCCC1Cc1ccccc1)c1ccc2c(c1)OCCO2 (centres undefined)	-101*	·	2.6µM*	2.3µM*	?	-4%
COc1ccccc1-c1ccc(/C=C2/C=C(C)OC2=O)o1	-6	9%	13µM*	10µM*	9%	4%
O=C(Nc1nccs1)c1cccc(NC(=O)c2ccco2)c1	-3	23µM*	-5%	?	9%	11%
COc1cccc(/C=C/c2onc(C)c2S(=O)(=O)N2CCC(C(=O)N3CCC(C)CC3)CC2)c1	·	·	?	16µM*	·	·
COc1ccc(Cc2nc3ccc(C(=O)N4CCCC4)cc3o2)cc1	43	?	-15%	-8%	-1%	-3%
CN1CCN(C2Cc3ccc(F)cc3Sc3cc(F)c(Cl)cc32)CC1 (centres undefined)	-97*	·	18µM*	10µM*	?	26µM*
Nc1ccc(N=Nc2ccccc2)c2ccccc12	25	15%	32%	3%	-7%	3%
CCOC(=O)c1c(C)c(C(=O)NCc2ccc(OC)cc2)c(C)n1C	35	-5%	0%	-17%	1%	-6%
SMILES	IL1B secr inh	ELG1 repair inh	TDP1 cell CPT	TDP1 cell noCPT	HT1080 IDH1KD tx	HT1080-NT tox
CCN(CC)C(=O)C1=C(C)N(Cc2ccc(C(C)(C)C)cc2)C(=O)C(CC(=O)NCC2CCCCC2)C1 (centres undefined)	-82*	·	13µM*	18µM*	?	?
COc1cccc(-n2cc(CN(C)Cc3nc(Cc4cccc(F)c4)no3)cn2)c1	-25	?	?	-29%	-2%	-1%
CSC12CCCN(CCC(C(C)(C)C)C1)C2=O (centres undefined)	-4	·	1%	-2%	10%	16%
C/C=C/c1c(F)c(F)c(Oc2ccc(C(=O)O)cc2)c(F)c1F	16	1%	-4%	2%	3%	16µM*
CCc1cc2c(cc3c(=O)n(CC(=O)NC4CCCCC4)ncn32)s1	·	·	1%	-13%	·	·
NC(COCc1ccccc1)c1csc(NC(=O)Nc2cccc(C(F)(F)F)c2)n1 (centres undefined)	-55*	·	21µM*	?	?	?
NC(=S)N(c1ccccc1)c1ccccc1	23	-18%	6%	-6%	10%	8%
COc1ccc(NC(=O)C(=O)Nc2ccc3nc4n(c(=O)c3c2)CCCCC4)c(OC)c1	·	·	-7%	-7%	·	·
Cc1nc(Nc2ccc(O)cc2)c2c3c(sc2n1)CCCC3	14	?	?	?	-24%	?
Cc1cc(NC(=O)CSc2nc3sc(C)c(C)c3c(=O)n2C2CCCC2)no1	-4	?	9.2µM*	-29%	8%	25%
Cc1ccc(NC(=O)CCNC(=O)c2ccco2)cc1Cl	5	11%	-23%	-3%	-5%	-9%
CN(C)CCN(Cc1ccccc1)S(=O)(=O)c1ccc(-c2ccc(=O)[nH]n2)s1	?	21%	-12%	11%	-5%	-18%
